Results as given in the OligoGym collection.

Molecular target: SUN1
Assay: pooled miR-30 sensor sort-seq; sequence = guide strand
Settings: shRNA
Also: reference of the scale not given here.

| Sequence | sensor-assay potency score (higher = more potent) |
| --- | --- |
| TTCAGGGAGACAGCGCTGCTGG | -1.01 |
| TTTGTTTGTGCTTCTGCGCTGT | 0.665 |
| TTGTTTGTGCTTCTGCGCTGTT | -0.561 |
| TAGAATAAACTCTCGACACGGG | -0.0133 |
| TCGAGTCACAGCATCCTGCAGG | -0.812 |
| TTCTTCAGGGAGACAGCGCTGC | -0.739 |
| TTGTTGTTCTGGCCGCTCGGTT | -1.37 |
| TTGGAAAGCTGTGTCGTCGGGT | 0.562 |
| TTTTGGTTTCGTAAGTTTCAGA | -0.848 |
| TTTGTTGTTCTGGCCGCTCGGT | -0.815 |
| TTTTCTAATCCATAGACGGCGA | -0.893 |

Molecular target: SURF1
Assay: as above
Settings: shRNA

| Sequence | sensor-assay potency score (higher = more potent) |
| --- | --- |
| TTCCTCAGAGTAACTCTGGTTT | -0.24 |
| TAGGAATTTCTTAAACCACAGG | -0.992 |
| TCAGGATTCACTTTCTTCCTGG | 0.148 |
| TCAGCTTCCACTTCCGACGCTG | 0.863 |
| TTAAACCACAGGTAGGATGTAG | -0.235 |
| TTCCAGGTCTCGATAATGCCAG | -0.863 |
| TTGAAATACTGCATTATCCAGG | -0.184 |
